The values below come from ChEMBL document CHEMBL3988442, “University of Dundee, Small-Polar-MMV Screening Library” (2021).

The target of assay [1] is T1, Aspartate--tRNA(Asp/Asn) ligase (Mycobacterium tuberculosis (strain ATCC 25618 / H37Rv)) (UniProt P9WFW3). Note: in the data most compounds retested in dose-response had high values.
T1 sequence (whole entry): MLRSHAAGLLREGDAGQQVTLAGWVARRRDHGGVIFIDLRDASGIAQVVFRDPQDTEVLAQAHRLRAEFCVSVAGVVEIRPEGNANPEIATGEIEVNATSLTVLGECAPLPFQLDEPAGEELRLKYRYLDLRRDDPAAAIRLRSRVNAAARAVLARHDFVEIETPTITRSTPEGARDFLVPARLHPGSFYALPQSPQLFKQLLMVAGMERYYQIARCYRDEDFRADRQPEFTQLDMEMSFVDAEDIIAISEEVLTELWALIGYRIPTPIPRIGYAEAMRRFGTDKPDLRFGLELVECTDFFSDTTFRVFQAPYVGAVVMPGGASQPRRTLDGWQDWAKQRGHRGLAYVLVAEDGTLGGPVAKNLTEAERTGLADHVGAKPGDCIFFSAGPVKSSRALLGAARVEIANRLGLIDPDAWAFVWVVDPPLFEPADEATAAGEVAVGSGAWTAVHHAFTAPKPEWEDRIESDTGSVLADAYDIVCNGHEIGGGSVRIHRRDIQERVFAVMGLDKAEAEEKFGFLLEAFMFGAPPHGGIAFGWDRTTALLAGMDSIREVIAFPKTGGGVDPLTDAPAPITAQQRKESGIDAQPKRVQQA
Description: Assay for Asp RNA synthetase-1 from Mycobacterium tuberculosis. It is filed as functional. As to conditions: 30 µM. Set-up: scale not given: direction of the effect not stated beside the values.

Assay [2] has as its target Shiga toxin 2 (Escherichia coli O157:H7) (UniProt P09385+P09386). The experiment in a line: E. coli 0.157:H7 Shiga Toxin SOP - stx2 screening assay. It counts as functional. More on the design: scale not given: direction of the effect not stated beside the values. As to conditions: 30 µM.

In the case of `Cc1cc(NC(=O)N2CCN(c3nc(C)c(C)s3)CC2)no1`, the Percent Effect in assay [1] is 0.38%; in assay [2] it was -22.7%.
As for `CCOCCC(=O)N1CCCN(Cc2csc(CC)n2)CC1`, the Percent Effect in assay [1] is -0.742%; in assay [2], -4.81%.
Turning to `Cc1nc(C)n(CC2CN(CCOc3ccccc3F)CCO2)n1` (configuration not stated), the Percent Effect in assay [1] is -0.955%; in assay [2], 9.47%.
Consider `Cc1nc(-c2ccsc2)ccc1C(=O)NCCC1CCCO1` (configuration not stated), for which the Percent Effect is 0.767% in assay [1] and -18.3% in assay [2].
Regarding `CNc1snc(C)c1C(=O)N1CCCC(n2ccnc2C(C)C)C1` (configuration not stated), the values for the Percent Effect in assay [1] and in assay [2] were 1.51% and 3.71%, respectively.
On to `Cc1cc(C)c(CNC(=O)NCc2ccc3c(c2)CCC3)c(=O)[nH]1`, for which the Percent Effect in assay [1] was -4.97%; in assay [2], 32.4%.
For `CN(C(=O)c1cccc(C(=O)NS(C)(=O)=O)c1)c1ccccc1` the same measures were 9.93% and -20.1%.
For the compound `NC(=O)C1CCCN(Cc2c(-c3ccco3)[nH]c3ncccc23)C1` (configuration not stated), the values for the Percent Effect in assay [1] and in assay [2] were 10.6% and 3.34%, respectively.
Regarding `COCC(=O)N1CC[C@@H](N2CCOCC2)[C@@H]1Cc1ccccc1`, the Percent Effect in assay [1] is 9.38%; in assay [2] it was -28.8%.
The matching figures for `CC(C)c1cc2c(O)nc(CSCC(=O)O)nc2s1`: -0.29% and -12.1%.
Regarding `Cc1cnn(CC2CCCN2CC(=O)Nc2nc(C)cs2)c1` (configuration not stated), the Percent Effect was 1.62% in assay [1] and -8.49% in assay [2].
Turning to `Cc1cn2c(n1)CCC(NC(=O)c1ccc(CS(C)(=O)=O)o1)C2` (configuration not stated), the figures for the Percent Effect in assay [1] and in assay [2] were -4.46% and 10.6%, respectively.
The matching figures for `COc1cccc(OCc2cc(C(=O)NC[C@H]3CCCN3)n[nH]2)c1`: 1% and -1.49%.
Take `CCN(CC(=O)NC(C)C)S(=O)(=O)N1CCC(C)C1` (configuration not stated): the Percent Effect is 2.41% in assay [1] and -3.8% in assay [2].
For the compound `O=C(c1ccc(F)c(Cl)c1)N1C[C@@H]2CC[C@H](C1)N(Cc1ccccc1)C2`, the Percent Effect in assay [1] was 4.06%; in assay [2], -25.3%.
With `Cc1cc2c(=O)n3c(nc2s1)CCN(Cc1cnn(C)c1C)CC3`, the Percent Effect was -4.72% in assay [1] and 8.81% in assay [2].
Regarding `Cc1ccc(Nc2nccc(C3CCCN(CC(=O)N(C)C)C3)n2)nc1` (configuration not stated), the values for the Percent Effect in assay [1] and in assay [2] were -2.93% and -28.3%, respectively.
Consider `O=C(CN(Cc1ccccc1)CC1CCOCC1)NC(=O)NC1CC1`, for which the results for the Percent Effect in assay [1] and in assay [2] were 0.182% and -31.8%, respectively.
On to `CCS(=O)(=O)CC(=O)NC(c1ccccc1)C1CCCCC1` (configuration not stated), for which the Percent Effect was found to be 3.23% in assay [1] and 7.43% in assay [2].
The matching figures for `CNc1cccc(C2CCCN(C(=O)c3ccncc3)C2)n1` (configuration not stated): -6.06% and 17.8%.
For `CCS(=O)(=O)N1CC[C@]2(C[C@@H](OCC3CC3)CO2)C1` the same measures were -1.4% and 11%.
The matching figures for `CCc1cccc(OCC(=O)N2CCCC(n3cncn3)C2)c1` (configuration not stated): -0.88% and 26%.
As for `CCCNC(=O)CNc1cc(C#N)ccc1OCC`, the Percent Effect in assay [1] was -8.31%; in assay [2], -4.19%.
For the compound `CCOCC(O)CN1CCN(C(=O)c2ccnc(N(C)C)c2)CC1` (configuration not stated), the values for the Percent Effect in assay [1] and in assay [2] were -2.58% and -13.4%, respectively.
On to `Cc1noc(C)c1-c1cncc(C2CCCN2Cc2cncnc2)n1` (configuration not stated), for which the Percent Effect in assay [1] was -2.78%; in assay [2] it was 0.369%.
As for `CN(CCC(F)(F)F)C(=O)C1CCCN1C(=O)OC(C)(C)C` (configuration not stated), the Percent Effect was 4.8% in assay [1] and -21.4% in assay [2].
For `COCC(=O)NCc1cc(=O)n2c(n1)CN(CC1CCOC1)CCC2` (configuration not stated), the Percent Effect is -4.6% in assay [1] and -5.14% in assay [2].
On to `Cc1cnc(CNc2c(F)cccc2-n2cccn2)o1`, for which the Percent Effect in assay [1] was -2.01%; in assay [2] it was -27.4%.
As to `Cc1ncnc2c1CCN(Cc1ccc3c(c1)OCO3)CC2`, the Percent Effect in assay [1] is -0.729%; in assay [2], -19.3%.
For the compound `COc1c(CNC2CCc3cc(F)ccc32)c(C)nn1C` (configuration not stated), the Percent Effect was -5.95% in assay [1] and 7.74% in assay [2].
Consider `COC(CNC(=O)N1CCC(n2cncn2)CC1)c1ccccc1` (configuration not stated), for which the Percent Effect in assay [1] is -3.54%; in assay [2] it was 7.26%.
Take `Cc1cc(C(=O)NCc2ccc(N3CCCC(C(N)=O)C3)cc2)[nH]n1` (configuration not stated): the Percent Effect in assay [1] is -3.98%; in assay [2], -16.8%.
Regarding `Fc1cccc(Oc2ccc(CNCC3CNc4ccnn4C3)cn2)c1` (configuration not stated), the Percent Effect is -6.37% in assay [1] and -101% in assay [2].
Regarding `CCN(CC1CCCO1)C(=O)Nc1cc(OC)c(OC)cc1C` (configuration not stated), the values for the Percent Effect in assay [1] and in assay [2] were -2.8% and -9.12%, respectively.
`Cc1ncsc1CN1C[C@@H]2COC[C@]2(C(=O)NCC2CC2)C1`: the values for the Percent Effect in assay [1] and in assay [2] were 0.838% and -13.5%, respectively.
As to `CCn1ccnc1CN1CCN(Cc2ccccn2)CC1C` (configuration not stated), the Percent Effect was -1.39% in assay [1] and -13.6% in assay [2].
With `O=C1CC(c2ccc(F)c(F)c2)c2snc(C(=O)O)c2N1` (configuration not stated), the Percent Effect is 3.57% in assay [1] and -5.34% in assay [2].
On to `CCC(C)NC(=O)N1CCCn2cnc(CO)c2C1` (configuration not stated), for which the Percent Effect in assay [1] was -2.9%; in assay [2] it was -0.62%.
With `Cc1cc(NC(=O)C(c2cccc(F)c2)N2CCOCC2)ccn1` (configuration not stated), the Percent Effect in assay [1] was 5%; in assay [2], -6.3%.
For `O=C(Nc1ccccc1OC(F)F)C1=NN(c2ccccc2)C(=O)CN1` the same measures were 9.31% and -3.57%.
For `O=C(CN1CCCCC1Cn1cncn1)NCCc1ccc(F)cc1` (configuration not stated), the Percent Effect in assay [1] is 3.25%; in assay [2], -5.15%.
`O=c1cc(Cn2ccnc2)nc2n1CCCN(Cc1ccsc1)C2`: the Percent Effect in assay [1] was -0.029%; in assay [2], -13.8%.
The matching figures for `NC[C@H]1CC[C@H](C(NC(=O)c2cccc(F)c2)c2ccccn2)CC1` (some centres not stated): -0.28% and -71.9%.
As for `CC(=O)N1CCC(C(=O)NCCN2CCCCC2)CC1`, the Percent Effect is -0.501% in assay [1] and -3.32% in assay [2].
As to `COCCNC(=O)[C@H]1CN(c2nnc(C)s2)C[C@H]2OCC[C@@H]12`, the Percent Effect in assay [1] was -1.22%; in assay [2] it was -23.9%.
In the case of `CN(Cc1cccs1)C(=O)CN1CCCC1Cn1cncn1` (configuration not stated), the Percent Effect in assay [1] is 5.56%; in assay [2], -62.3%.
The matching figures for `c1ncn(Cc2cnc3n2CCN(Cc2ccsc2)CC3)n1`: -1.22% and -2.1%.
Turning to `CC(=O)Nc1nc(C2CCN(C(C)=O)CC2)cs1`, the results for the Percent Effect in assay [1] and in assay [2] were -1.69% and -0.268%, respectively.
For `COc1ccc(-c2noc(CN3CCOCC3C)n2)cc1OC` (configuration not stated), the figures for the Percent Effect in assay [1] and in assay [2] were 4.1% and 26.5%, respectively.
As to `Cc1cc(C(=O)O)cc(S(=O)(=O)Nc2ccc3c(c2)OCO3)c1C`, the Percent Effect in assay [1] was 11.6%; in assay [2], -48%.
For `COC(=O)c1cccc(OCCn2nc(-c3cccs3)oc2=O)c1`, the Percent Effect in assay [1] was 3.9%; in assay [2], 25%.
